Screening results deposited in PubChem BioAssay by National Center for Advancing Translational Sciences (NCATS).
Glioma ERSR ind: qHTS for Inducers of the Endoplasmic Reticulum Stress Response (ERSR) in Human Glioma: qHTS | U87-MG GRP78 promoter luciferase reporter, 16 h | Potency, µM, without a hit: at the top dose activation, most hits filed as activators | 420,000 compounds, 0.02% hits; note: potency is the fitted concentration of half-maximal effect; series mostly up to about 76 µM; % of control where 0% means no effect; nearly all actives have a fitted effect of over 35% in size
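ERSR induction read as luciferase luminescence (Bright-Glo, 10 min at room temperature) in stably transfected human U87-MG glioma cells exposed to compounds for 16 h, using GRP78 as sensor.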
GLP-1R inv ag: qHTS of GLP-1 Receptor Inverse Agonists (Inhibition Mode) | Glucagon-like peptide 1 receptor (Homo sapiens), P43220 | HEK293 GLP-1R CRE-luciferase, luminescence, 24 h; GLP-1R form is constitutively active | Potency, µM (highest dose often 38.3 µM), without a hit: top-dose activity change, negative = inhibition, hits mostly inhibitors | 410,000 compounds, 1.6% hits; note: potency is the fitted concentration of half-maximal effect; % is set by controls: 0 for no effect and ±100 for the full control effect; nearly all actives have a fitted effect of over 55% in size
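Inverse agonists were sought by their lowering of basal cAMP reporter luciferase output in HEK293 cells stably carrying constitutively active human GLP-1R, after 24 h compound treatment.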
GLP-1R agonist: qHTS of GLP-1 Receptor Agonists; AID 624172, 2012; 380,000 compounds, 0.007% hits; Glucagon-like peptide 1 receptor (Homo sapiens), P43220; HEK293 GLP-1R CRE-luciferase, luminescence, 4-6 h; cells express a hypersensitive GLP-1R form; Potency, µM (top dose mostly 45.6 µM), for the others: at the top dose activation, actives largely listed as activators; note: potency is the fitted concentration of half-maximal effect; % of control where 0% means no effect
ALOX12 inh: Primary qHTS assay for inhibitors of human arachidonate 12S-lipoxygenase (ALOX12): Round 2; Polyunsaturated fatty acid lipoxygenase ALOX12 (Homo sapiens), P18054; purified 12hLO, xylenol orange hydroperoxide absorbance; Potency, µM (titrated, usually from 108 µM), for the others: top-dose activity change, negative = inhibition, usual class: inhibitors; 580,000 compounds, 1.1% hits; AID 1671190, 2021; note: potency is the fitted concentration of half-maximal effect; % is set by controls: 0 for no effect and ±100 for the full control effect
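Purified human 12hLO (150 nM final) in 25 mM Hepes, 0.01% Triton X-100, pH 7.0 was preincubated 15 min at room temperature with compound. Then 40 uM arachidonic acid was added, 30 min. Hydroperoxide was read by Fe-XO absorbance ratio 573/405 nm.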
GLS inhibitor: qHTS for Inhibitors of Glutaminase (GLS) | AID 624170, 2012 | Potency, µM (doses to about 45.5 µM), for the others: at the top dose activity change, negative = inhibition, actives largely listed as inhibitors | GLS enzymatic activity, qHTS titration | 410,000 compounds, 0.21% hits | Glutaminase kidney isoform, mitochondrial (Homo sapiens), O94925; note: potency is the fitted concentration of half-maximal effect; % is set by controls: 0 for no effect and ±100 for the full control effect
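Human kidney-isoform GLS in 45 mM KH2PO4 pH 8.2, 0.02% Tween-20, with compound, started with 1mM L-Glutamine (added stock). Glutamate oxidase/HRP/Amplex red coupled fluorescence read at start and after 30 min at RT.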
PTHR1 ag: qHTS for PTHR1 Agonists: Primary Screen; HEK293 GP2 PTHR1 cells, GloSensor cAMP luminescence, 1 h; Potency, µM (highest dose often 115 µM), without a hit: top-dose activation, most hits filed as activators; 410,000 compounds, 0.075% hits; note: potency is the fitted concentration of half-maximal effect; nearly all actives have a fitted effect of over 55% in size
Target sequence (Q03431 whole entry, looked up): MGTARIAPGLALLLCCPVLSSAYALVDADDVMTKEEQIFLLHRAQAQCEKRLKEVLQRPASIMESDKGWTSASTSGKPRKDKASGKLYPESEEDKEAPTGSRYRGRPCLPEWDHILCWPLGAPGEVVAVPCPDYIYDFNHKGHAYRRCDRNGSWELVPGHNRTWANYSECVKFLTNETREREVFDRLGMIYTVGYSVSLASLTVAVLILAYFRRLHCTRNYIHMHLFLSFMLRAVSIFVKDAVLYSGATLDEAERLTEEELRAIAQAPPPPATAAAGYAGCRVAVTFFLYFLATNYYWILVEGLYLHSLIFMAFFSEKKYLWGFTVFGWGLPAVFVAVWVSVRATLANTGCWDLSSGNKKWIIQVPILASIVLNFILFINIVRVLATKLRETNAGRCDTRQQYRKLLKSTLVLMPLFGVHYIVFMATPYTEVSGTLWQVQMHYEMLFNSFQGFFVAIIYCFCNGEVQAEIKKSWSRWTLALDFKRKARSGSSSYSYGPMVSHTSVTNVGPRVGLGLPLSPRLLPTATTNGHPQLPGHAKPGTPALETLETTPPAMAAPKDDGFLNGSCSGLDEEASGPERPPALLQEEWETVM
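HEK-293-derived GP2 cells expressing PTHR1 and a GloSensor cAMP reporter, 3,000/well, plated overnight, given luciferin plus IBMX (each 0.5 mM as added) for 1 h at 37 °C, then compound for 1 h at 37 °C. Luminescence was read after 15 min at room temperature.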
GLS hit conf: qHTS for Inhibitors of Glutaminase (GLS): Hit Confirmation. shares compounds with GLS inhibitor. biochemical glutaminase enzyme inhibition assay. Potency, µM (series often up to 46.1 µM), for inactives: at the highest dose activity change, negative = inhibition, hits mostly inhibitors. 35 tested, under 10 active; calls by dose curve
HRP GOx counter: qHTS for Inhibitors of Glutaminase (GLS): Hit Confirmation in HRP Counterscreen. HRP/glutamate oxidase coupled Amplex Red fluorescence counterscreen. 35 tested, under 10 active. shares compounds with GLS inhibitor. AID 624262, 2012. activity change, negative = inhibition, % at 46.1 µM
GLS HEK tox: qHTS for Inhibitors of Glutaminase (GLS): Hit Confirmation using Cytotoxicity. HEK-293 viability, CellTiter-Glo luminescence, 24 h. AID 624264, 2012. shares compounds with GLS inhibitor. 35 tested, under 10 active. activity change, negative = cytotoxicity, % at 46.1 µM
An asterisk follows results filed as active; i = inactive; ? = inconclusive; . = no result given. Hits are enriched below; roughly 2.3% of the tested compounds scored in any of these assays. Unless noted, calls come from the whole dose curve; as a rule, active = well fitted curve in the direction sought with a large enough effect; inconclusive = small, poorly fitted or top-dose-only effect, or another doubt; inactive = no such curve, though single readings can be large; an effect the other way counts as inactive or inconclusive.

SMILES	Glioma ERSR ind	GLP-1R inv ag	GLP-1R agonist	ALOX12 inh	GLS inhibitor	PTHR1 ag	GLS hit conf	HRP GOx counter	GLS HEK tox
CC(=O)Nc1ccc2[nH]cc(C(C(=O)O)N3CCN(c4ncccc4C#N)CC3)c2c1 (stereo unspecified)	.	.	.	-12%	.	.	.	.	.
CC(C)Oc1ccc(C(=O)Nc2nc3ccccc3[nH]2)cc1	-12%	1.1µM*	1%	-1%	-12%	-39%	.	.	.
COc1ccccc1NS(=O)(=O)c1cc(NC(=O)c2cc[n+]([O-])cc2)ccc1N1CCCC1	-6%	6%	14%	?	11µM*	-17%	5%	-4	6
CCOc1cc(C#N)c(NC(=O)c2ccc(Cl)cc2)cc1OCC	.	.	.	30%	.	.	.	.	.
COc1ccc(/C=C/C(=O)C2(C)CCCCC2)cc1	.	.	.	-5%	.	.	.	.	.
COc1ccc(CN2CCN(S(=O)(=O)c3cc(OC)ccc3OC)CC2)cc1	.	.	.	-13%	.	.	.	.	.
CC(C)Cn1cnc2c1c(=O)n(CC(=O)Nc1ccc(C#N)cc1)c(=O)n2Cc1ccccc1	.	.	.	14%	.	.	.	.	.
CC(C)CC1=NN(C(=O)c2cccnc2)C(O)(C(F)(F)F)C1 (stereo unspecified)	2%	?	-3%	28%	8%	-4%	.	.	.
COc1ccccc1NS(=O)(=O)c1ccc(O)c(NC(=S)NCC2CCCO2)c1 (stereo unspecified)	-3%	1%	10%	?	?	i	12%	5	3
